From PubChem BioAssay AID1159580 (chemical genetic matrix, 2015)
Where “and” joins values, the source holds several entries; their conditions need not be identical. Equal entries are not always repeated. The whole screen tested about 5,500 compounds, of which about 2,000 (36%) were called active. Not shown: some 18% with an inconclusive outcome. No stated cut-off is given here; in the data, active means normalized growth mostly below about 0.91 (no sharp cut-off); inconclusive means no clear call, values can overlap the other calls; inactive means mostly above about 0.92. The list shows a part of the results.

Assay: chemical genetic growth profiling, strain panel (AID 1159580);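 further: tested at 20 µM; growth read once vehicle control cultures reached saturation at 30 °C; 1 = growth at the plate median or of vehicle wells; lower values mean less growth of the strain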
Details: growth OD

Measured: normalized growth

O=C1NCC2(CCN(CCc3ccccc3)CC2)O1
inactive: S. cerevisiae deletion strains, locus YKL009W, strain mrt4, active compounds read low 0.986 | S. cerevisiae deletion strains, locus YKL068W, active compounds read low 0.995 | S. cerevisiae deletion strains, locus YKL085W, strain MDH1 (second series), active compounds read low 0.995 | S. cerevisiae deletion strains, locus YKL085W, strain MDH1, active compounds read low 0.995 | S. cerevisiae deletion strains, locus YKL160W, strain elf1, active compounds read low 0.97 | S. cerevisiae deletion strains, locus YKL190W, strain CNB1, active compounds read low 1 | S. cerevisiae deletion strains, locus YKR001C, strain vps1, active compounds read low 0.999 | S. cerevisiae deletion strains, locus YKR026C, strain gcn3, active compounds read low 0.939 | S. cerevisiae deletion strains, locus YKR091W, strain srl3, active compounds read low 1.01 | S. cerevisiae deletion strains, locus YLL001W, strain dnm1, active compounds read low 0.945 | S. cerevisiae deletion strains, locus YLL026W, active compounds read low 1 | S. cerevisiae deletion strains, locus YLL041C, strain sdh2, active compounds read low 0.999 | S. cerevisiae deletion strains, locus YLR027C, strain aat2, active compounds read low 0.995 | S. cerevisiae deletion strains, locus YLR039C, strain RIC1, active compounds read low 1 | S. cerevisiae deletion strains, locus YLR058C, strain SHM2, active compounds read low 1.01 | S. cerevisiae deletion strains, locus YLR102C, strain apc9, active compounds read low 0.999 | S. cerevisiae deletion strains, locus YLR113W, strain HOG1, active compounds read low 0.964 | S. cerevisiae deletion strains, locus YLR221C, strain rsa3, active compounds read low 1 | S. cerevisiae deletion strains, locus YLR258W, strain gsy2, active compounds read low 1 | S. cerevisiae deletion strains, locus YLR262C, strain YPT6 (second series), active compounds read low 0.981 | S. cerevisiae deletion strains, locus YLR262C, strain YPT6, active compounds read low 0.968 | S. cerevisiae deletion strains, locus YLR268W, strain sec22, active compounds read low 1.04 | S. cerevisiae deletion strains, locus YLR320W, strain mms22, active compounds read low 1.02 | S. cerevisiae deletion strains, locus YLR330W, strain CHS5, active compounds read low 1.01 | S. cerevisiae deletion strains, locus YLR342W, strain FKS1 (second series), active compounds read low 1.01 | S. cerevisiae deletion strains, locus YLR342W, strain FKS1, active compounds read low 0.994 | S. cerevisiae deletion strains, locus YLR357W, strain rsc2, active compounds read low 0.981 | S. cerevisiae deletion strains, locus YLR370C, strain arc18, active compounds read low 0.989 | S. cerevisiae deletion strains, locus YLR371W, strain rom2, active compounds read low 1.01 | S. cerevisiae deletion strains, locus YLR384C, strain iki3, active compounds read low 0.988 | S. cerevisiae deletion strains, locus YLR418C, strain cdc73, active compounds read low 0.981 | S. cerevisiae deletion strains, locus YML016C, strain PPZ1, active compounds read low 1 | S. cerevisiae deletion strains, locus YML032C, strain rad52, active compounds read low 1.02 | S. cerevisiae deletion strains, locus YML120C, strain ndi1, active compounds read low 0.984 | S. cerevisiae deletion strains, locus YML124C, strain tub3, active compounds read low 0.996 | S. cerevisiae deletion strains, locus YMR058W, strain fet3, active compounds read low 0.979 | S. cerevisiae deletion strains, locus YMR078C, strain ctf18, active compounds read low 1 | S. cerevisiae deletion strains, locus YMR125W, strain sto1, active compounds read low 0.97 | S. cerevisiae deletion strains, locus YMR129W, active compounds read low 0.98 | S. cerevisiae deletion strains, locus YMR205C, strain PFK2, active compounds read low 1.01 | S. cerevisiae deletion strains, locus YMR223W, strain ubp8, active compounds read low 0.978 | S. cerevisiae deletion strains, locus YMR231W, strain pep5, active compounds read low 0.994 | S. cerevisiae deletion strains, locus YMR263W, strain SAP30, active compounds read low 1.02 and 1 | S. cerevisiae deletion strains, locus YMR307W, strain GAS1, active compounds read low 0.884 | S. cerevisiae deletion strains, locus YNL067W, strain RPL9B, active compounds read low 1.02 | S. cerevisiae deletion strains, locus YNL071W, strain lat1, active compounds read low 1.01 | S. cerevisiae deletion strains, locus YNL128W, strain TEP1, active compounds read low 1.02 | S. cerevisiae deletion strains, locus YNL153C, strain GIM3, active compounds read low 1.02 and 1.04 | S. cerevisiae deletion strains, locus YNL175C, strain NOP13, active compounds read low 1.01 | S. cerevisiae deletion strains, locus YNL183C, strain NPR1, active compounds read low 0.904 | S. cerevisiae deletion strains, locus YNL197C, strain WHI3, active compounds read low 0.992 | S. cerevisiae deletion strains, locus YNL209W, strain ssb2, active compounds read low 0.998 | S. cerevisiae deletion strains, locus YNL224C, strain SQS1, active compounds read low 0.995 | S. cerevisiae deletion strains, locus YNL233W, strain BNI4, active compounds read low 1.02 | S. cerevisiae deletion strains, locus YNL248C, strain rpa49, active compounds read low 1.01 | S. cerevisiae deletion strains, locus YNL250W, strain rad50, active compounds read low 1 | S. cerevisiae deletion strains, locus YNL271C, strain bni1, active compounds read low 1.01 | S. cerevisiae deletion strains, locus YNL298W, strain CLA4, active compounds read low 0.989 | S. cerevisiae deletion strains, locus YNL307C, strain MCK1, active compounds read low 1.01 | S. cerevisiae deletion strains, locus YNL322C, strain KRE1 (second series), active compounds read low 0.999 | S. cerevisiae deletion strains, locus YNL322C, strain KRE1, active compounds read low 1 and 1.01 | S. cerevisiae deletion strains, locus YNR049C, strain mso1, active compounds read low 0.987 | S. cerevisiae deletion strains, locus YNR052C, strain pop2, active compounds read low 1 | S. cerevisiae deletion strains, locus YOL006C, strain TOP1, active compounds read low 1.07 | S. cerevisiae deletion strains, locus YOL012C, strain htz1 0.911 | S. cerevisiae deletion strains, locus YOL147C, strain pex11, active compounds read low 0.996 | S. cerevisiae deletion strains, locus YOR001W, strain rrp6, active compounds read low 0.985 | S. cerevisiae deletion strains, locus YOR061W, strain CKA2, active compounds read low 1.01 | S. cerevisiae deletion strains, locus YOR069W, strain VPS5, active compounds read low 0.99 | S. cerevisiae deletion strains, locus YOR070C, strain gyp1, active compounds read low 1 | S. cerevisiae deletion strains, locus YOR080W, strain dia2, active compounds read low 0.988 | S. cerevisiae deletion strains, locus YOR083W, strain WHI5 (second series), active compounds read low 1 | S. cerevisiae deletion strains, locus YOR083W, strain WHI5, active compounds read low 0.988 | S. cerevisiae deletion strains, locus YOR106W, strain vam3, active compounds read low 0.979 | S. cerevisiae deletion strains, locus YOR136W, strain idh2, active compounds read low 0.988 | S. cerevisiae deletion strains, locus YOR144C, strain elg1, active compounds read low 1 | S. cerevisiae deletion strains, locus YOR184W, strain ser1, active compounds read low 0.993 | S. cerevisiae deletion strains, locus YOR231W, strain MKK1, active compounds read low 0.979 | S. cerevisiae deletion strains, locus YOR265W, strain rbl2, active compounds read low 0.999 | S. cerevisiae deletion strains, locus YOR270C, strain vph1, active compounds read low 0.975 | S. cerevisiae deletion strains, locus YOR290C, strain snf2, active compounds read low 1 | S. cerevisiae deletion strains, locus YOR316C, strain cot1, active compounds read low 0.999 | S. cerevisiae deletion strains, locus YPL051W, strain arl3, active compounds read low 0.995 | S. cerevisiae deletion strains, locus YPL055C, strain LGE1, active compounds read low 0.993 and 1 | S. cerevisiae deletion strains, locus YPL078C, strain atp4, active compounds read low 0.991 | S. cerevisiae deletion strains, locus YPL106C, strain sse1, active compounds read low 1 | S. cerevisiae deletion strains, locus YPL240C, strain hsp82, active compounds read low 0.986 | S. cerevisiae deletion strains, locus YPL241C, strain CIN2, active compounds read low 1.01 | S. cerevisiae deletion strains, locus YPL256C, strain CLN2, active compounds read low 0.986 | S. cerevisiae deletion strains, locus YPR119W, strain clb2, active compounds read low 1 | S. cerevisiae deletion strains, locus YPR141C, strain kar3, active compounds read low 0.997 | S. cerevisiae deletion strains, locus YPR163C, strain tif3, active compounds read low 1.01 | S. cerevisiae deletion strains, locus YPR167C, strain met16, active compounds read low 1 | S. cerevisiae deletion strains, strain wtn01, active compounds read low 0.997 | S. cerevisiae strains, strain wild type, active compounds read low 1.01
